Results reported in PubChem BioAssay AID463173 (ICCB-Longwood Screening Facility, Harvard Medical School, 2010).
Among all 52,000 compounds or so, about 4,300 (8.3%) were called active. The entries come from a sample that favours actives as a whole. Unmarked numbers belong to inactive results. Cut-off read from the data, not from the text of the source: active = survival mostly below about 52% (no sharp cut-off); inactive = mostly above about 56%.

Tested on: DeltatarO mutant
Experiment: S. aureus survival, RN4220 and DeltatarO strains – OD600, teichoic acid synthesis inhibitors, primary screen (AID 463173)
Details: S. aureus RN4220 wild type/DeltatarO growth, OD600, 18 h, hits give low values, screened at 18.75 µg/mL (by protocol)

Row | SMILES | survival
1 | COc1ccccc1N1CCN(S(=O)(=O)CCNC(=O)c2cc(=O)c3ccccc3o2)CC1 | 87%
2 | Cc1ccc2c(CNCc3cccs3)c(C(=O)O)n(Cc3ccc(F)cc3)c2c1 | 82%
3 | CCc1c(-c2ccccc2)nc2ccccc2c1C(=O)NCCc1ccccc1 | 70%
4 | COc1ccc(CCNC(=O)c2ccc3c(c2)CCN3S(=O)(=O)c2ccc(C)cc2)cc1OC | 50%
5 | Cc1ccc(-n2c(=O)c3ccc(C(=O)NCc4ccccc4Cl)cc3n(CC(=O)Nc3ccc(C)cc3C)c2=O)cc1 | 79%
6 | CCN(CC)CCNC(=O)c1cc(-c2ccc(Br)s2)nc2ccccc12 | 28% (active)
7 | O=C(CCn1cnc2onc(-c3ccc(F)cc3)c2c1=O)N1CCN(c2ccccc2)CC1 | 60%
8 | Cc1ccc(OCC(=O)Nc2cccc(-c3nc4ccccc4o3)c2C)cc1C | 55% (active)
9 | COc1cccc(CNC(=O)COc2cc(=O)n(C)c3ccccc23)c1 | 72%
10 | Cc1csc2nc(COc3cccc(NC(=O)c4ccccc4F)c3)cc(=O)n12 | 123%
11 | Cc1ccc(-n2ncc3c(N4CCN(CCO)CC4)ncnc32)cc1Cl | 101%
12 | CCOC(=O)c1ccc(NC(=O)CSc2nc3ccccc3c(=O)n2CCNC(C)=O)cc1 | 91%
13 | Cn1c(=O)c2c(n3ncnc13)NC(=O)CC2c1cccc(F)c1 (configuration not stated) | 66%
14 | COc1ccccc1C1CC(=O)NC(C)=C1C(=O)OC1CCCCCC1 (configuration not stated) | 86%
15 | Cc1ccc(Cl)cc1N1CCN(C(=O)c2ccc3c(c2)N(Cc2ccccc2)CCS3)CC1 | 74%
16 | CCc1ccc(OCC(=O)Nc2ccc(S(=O)(=O)Nc3onc(C)c3C)cc2)cc1 | 73%
17 | CC1(c2ccc(Cl)cc2)CC(C)(C)N(C(=O)c2ccccc2)c2ccccc21 (configuration not stated) | -4% (active)
18 | O=C(Nc1nc2n(n1)C(c1ccc(F)cc1)C=C(c1ccccc1)N2)c1ccc(Cl)cc1 (configuration not stated) | 48%
19 | CS(=O)(=O)N1CCN(c2ncnc3c(-c4ccc(Cl)cc4)nsc23)CC1 | 99%
20 | Cc1ccc(S(=O)(=O)N2CCNCC2)cc1 | 87%
21 | O=C(Nc1ccccc1C(F)(F)F)n1ncc2cc(Cl)ccc21 | 104%

Row | SMILES | survival
22 | CCOC(=O)c1cc(S(=O)(=O)Nc2ccc(OC)c(Cl)c2)[nH]n1 | -4% (active)
23 | Cc1cccc(NC(=O)CSc2nc3c([nH]c4ccccc43)c(=O)n2-c2ccc(F)cc2)c1C | 49%
24 | CCc1cccc(C)c1NC(=O)Cn1cnc2c1c(=O)n(C)c(=O)n2C | 74%
25 | CC(C)Cc1nn2c(=O)cc(COC(=O)c3ccccc3NC(=O)C3CCCCC3)nc2s1 | 81%
26 | CC(=O)c1ccc(S(=O)(=O)Nc2cccc(-c3ccc(N4CCCCC4)nn3)c2)cc1 | 80%
27 | CCc1ccc(Cn2nnc(C(=O)Nc3ccc(C)cc3)c2N)cc1 | 133%
28 | COC(=O)CNC(=O)N1CCN(S(=O)(=O)c2ccc3c(ccn3C)c2)CC1 | 87%
29 | Cc1cc(C)nc(NC(N)=NC2CCCCC2)n1 | 87%
30 | Cc1c(C(=O)N2CCCCC2)c(S(=O)(=O)NCc2ccc(N(C)C)cc2)c(C)n1C | 120%
31 | CC(=O)Nc1ccc2nc(SCc3ccccc3)sc2c1 | 63%
32 | Cc1ccc(C)c(-c2ccc(=O)n(C(C)C(=O)Nc3ccccc3C(F)(F)F)n2)c1 (configuration not stated) | 41% (active)
33 | CC(=O)c1nnn(-c2ccc(C)cc2Cl)c1C | 65%
34 | CC(C)OCCCn1c(=O)c2ccccc2n2c(-c3ccccc3)nnc12 | 105%
35 | CCc1ccc(NC(=O)Cn2c(C(=O)OC)cc3oc(C)cc32)cc1 | 65%
36 | O=C1CSC(=O)N1CCOc1ccc(F)cc1 | 80%
37 | Cc1cc(C)c(S(=O)(=O)NCC(c2ccco2)N2CCOCC2)c(C)c1 (configuration not stated) | 89%
38 | CCOc1ccc(-n2c(=O)c3c(C)c(C)sc3n(CC(=O)C(C)(C)C)c2=O)cc1 | 121%
39 | Cc1cc(C)n(-c2nc3ccccc3nc2Nc2cccc(C(F)(F)F)c2)n1 | 75%
40 | CC(C)CCNC(=O)C(=O)Nc1c2c(nn1-c1ccc(Cl)cc1)CSC2 | 86%
41 | Cc1ccc(NC(=O)c2c(C)cc(C)nc2SCC(=O)Nc2ccc(Br)cc2)cc1 | 40% (active)
42 | CCC(C(=O)Nc1cccc(C#N)c1)n1c(=O)c(-c2ccccc2NC(C)=O)nc2ccccc21 (configuration not stated) | 100%

Row | SMILES | survival
43 | CCOC(=O)c1cnc2ccc(OCC)cc2c1Nc1ccc(OCc2ccccc2Cl)cc1 | 9% (active)
44 | Cc1cc(C)c(NC(=O)CSc2nc3ccccc3nc2N2CCCCC2)c(C)c1 | 39% (active)
45 | CCN1CCN(C(C)C(=O)NCc2ccc(OC)cc2)CC1 (configuration not stated) | 85%
46 | CCOc1ccc2c(c1)c(=O)c(S(=O)(=O)c1ccc(F)cc1)cn2CC(=O)Nc1ccccc1C | 96%
47 | CCOC(=O)c1c(S(=O)(=O)NCC(=O)N2CCN(c3cccc(Cl)c3)CC2)c(C)n(C)c1C | 86%
48 | CCc1nn2c(=O)cc(COC(=O)c3ccccc3NC(=O)COc3ccc(C)c(C)c3)nc2s1 | 87%
49 | CCCc1nn2c(=O)cc(COC(=O)c3ccc(NC(=O)COc4ccccc4)cc3)nc2s1 | 92%
50 | CC1=C(C(=O)Nc2ccc(F)cc2F)C2(CCCCCC2)OC1=O | 83%
51 | CCc1ccc(Nc2nn(-c3ccc(OC(F)(F)F)cc3)nc2C(C)=O)cc1 | 92%
52 | COc1ccc(C)cc1NC(=O)CCc1c(C)nn(-c2ccc(N3CCCCC3)nn2)c1C | 78%
53 | CCCCc1ccc(NC(=O)CSc2nnc3[nH]c(=O)cc(C)n23)cc1 | 95%
54 | CCCCN(C)CCNC(=O)Cn1ncc2c([nH]c3ccccc32)c1=O | 8% (active)
55 | Cc1ccc(NC(=O)CCNS(=O)(=O)c2cccc3nonc23)cc1Cl | 39% (active)
56 | O=C(COCc1cc(-c2ccc3c(c2)OCO3)on1)NCc1ccccc1Cl | 70%
57 | Cn1c(=O)c(=O)n(C)c2cc(N3CCOCC3)c(NS(=O)(=O)c3ccc(Cl)cc3)cc21 | -1% (active)
58 | Cc1ccc(NC(=O)Cn2cc(C(=O)C3CC3)c3ccccc32)cc1 | 148%
59 | COc1ccc2c(c1)c1c(c(=O)n(-c3ccccc3)c(=O)n1CC(=O)NCc1ccc(C)cc1)n2C | 83%
60 | COc1cc(NS(=O)(=O)c2cc3c(cc2C)N(C)CCO3)cc(OC)c1OC | 90%
61 | CCOC(=O)c1ccccc1NC(=O)CSc1ccc(-c2sc(C)nc2C)nn1 | 91%
62 | CCc1cccc(C)c1NS(=O)(=O)c1c(C(=O)N2CCCCCC2)c(C)n(C)c1C | 101%
